Most compounds without a hit are left out; they make up all but 7.3% or so of the library.
Tau fluor counter: counter-screen for tau fibril formation inhibitors | tau K18 P301L Alexa594 fluorescence, heparin fibrillization | actives 0.93% (n = 280,000) | Potency, µM (top dose mostly 57.7 µM); also: nearly all actives have a fitted effect of over 55% in size
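Human tau K18 P301L (15 uM unlabeled, 0.24 uM Alexa 594-labeled) in 100 mM sodium acetate pH 7 with 20 uM heparin, 6 hr at 37 C. ThT 30 uM added, 1 hr ambient; Alexa 594 FP and total fluorescence read at 555/632 nm.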
Tau fibril FP: blocks human tau fibril formation measured by polarization; actives 0.39% (n = 280,000); AID 1468; Potency, µM (highest dose often 57.7 µM), hits mostly inhibitors; P10636; K18 P301L tau heparin fibrillization, Alexa594 FP, 6 h; also: nearly all actives have a fitted effect of over 55% in size
Target sequence (P10636 561-689 P618L limits assumed): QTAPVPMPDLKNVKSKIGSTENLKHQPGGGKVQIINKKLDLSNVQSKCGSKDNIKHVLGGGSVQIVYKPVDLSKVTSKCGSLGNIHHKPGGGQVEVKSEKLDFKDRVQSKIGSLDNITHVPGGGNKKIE
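Quantitative HTS format: compounds meet 15 uM recombinant K18 P301L tau and Alexa 594-tau tracer in 100 mM sodium acetate pH 7; 20 uM heparin triggers fibrillization at 37 C over 6 hr; FP gives the signal.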
Tau fibril ThT: tau fibrillization inhibition (ThT binding) | P10636 | recombinant tau K18 P301L, heparin-induced fibrillization, ThT fluorescence | Potency, µM (doses to about 57.4 µM), hits mostly inhibitors | actives 2.1% (n = 270,000) | AID 1460; also: nearly all actives have a fitted effect of over 55% in size
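Fibril formation assay: tau K18 P301L at 15 uM with trace Alexa 594 label, heparin inducer 20 uM, pH 7 sodium acetate buffer, 37 C for 6 hr; endpoint ThT signal.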
VP16 counter: counter-screen for ROR gamma inhibitors: Gal4-VP16 reporter | actives 3.5% (n = 310,000) | Potency, µM (doses to about 53.6 µM), usual class: inhibitors | Drosophila S2 Gal4-VP16 UAS-luciferase, luminescence, 20 h;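 also: Gal4-VP16 expression switched on by copper sulfate through the metallothionein promoter; nearly all actives have a fitted effect of over 50% in size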
RORg inh: inhibitors of mouse ROR gamma transcriptional activity. actives 5.4% (n = 310,000). Drosophila S2 Gal4-RORgamma UAS-luciferase reporter, 20 h. Potency, µM (series often up to 53.6 µM), actives largely listed as inhibitors. P51450; also: nearly all actives have a fitted effect of over 60% in size
Target sequence (P51450 whole entry, looked up, the tested form may be a part): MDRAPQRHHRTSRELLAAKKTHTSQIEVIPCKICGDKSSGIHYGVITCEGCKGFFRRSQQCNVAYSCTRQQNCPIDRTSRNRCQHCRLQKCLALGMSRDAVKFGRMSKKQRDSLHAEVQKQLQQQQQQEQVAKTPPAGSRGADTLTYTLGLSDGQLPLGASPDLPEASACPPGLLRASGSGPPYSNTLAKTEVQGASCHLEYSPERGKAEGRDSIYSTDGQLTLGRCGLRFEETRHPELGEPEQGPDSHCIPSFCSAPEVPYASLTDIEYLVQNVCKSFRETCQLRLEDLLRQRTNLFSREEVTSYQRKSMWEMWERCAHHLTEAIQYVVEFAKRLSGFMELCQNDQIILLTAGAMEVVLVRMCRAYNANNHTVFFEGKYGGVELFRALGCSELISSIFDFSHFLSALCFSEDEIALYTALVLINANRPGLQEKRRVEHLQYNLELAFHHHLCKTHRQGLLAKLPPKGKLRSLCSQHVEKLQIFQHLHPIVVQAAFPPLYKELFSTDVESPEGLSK
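Schneider cells (Drosophila), stable Gal4 DBD–ROR gamma + UAS-luc; 1 hr cmpd preincubation; Cu2+ induction 700 uM final; 20 hr ambient; luminescence.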
Of the large screens only hits and unclear results are named; the others gave an inactive call; [ ] = another dose, or the depositor's remark. Calls follow the shape of the dose curve; as a rule, active = well fitted curve in the direction sought with a large enough effect; inconclusive = small, poorly fitted or top-dose-only effect, or another doubt; inactive = no such curve, though single readings can be large; an effect the other way counts as inactive or inconclusive.

COc1ccc(CCCc2n[nH]c(=S)o2)cc1	RORg inh 13µM
Nc1nc(N)c(S(=O)(=O)c2ccccc2)c(Nc2ccc(Br)cc2)n1	Tau fluor counter inconclusive, Tau fibril FP 31.6µM (no result: VP16 counter, RORg inh)
Cc1ccc2oc(-c3ccccc3)c(C(=O)O)c(=O)c2c1	Tau fibril ThT inconclusive, VP16 counter 11µM, RORg inh 7.1µM
O=C(NNc1nc(-c2ccc(Cl)cc2)cs1)c1ccco1	Tau fluor counter inconclusive, Tau fibril ThT inconclusive, VP16 counter 5.01µM, RORg inh 3.98µM
O=C(N/N=C\C=C\c1ccc([N+](=O)[O-])o1)c1cccs1	VP16 counter 11µM, RORg inh 7.9µM (no result: Tau fluor counter, Tau fibril FP, Tau fibril ThT)
O=S(c1ccc2ccccc2c1)c1cnns1 (centres undefined)	Tau fibril ThT inconclusive, VP16 counter inconclusive, RORg inh 11µM
COc1ccc(N2C(=O)[C@H]3[C@@H](C2=O)C2c4ccccc4C=NN2[C@H]3C(=O)C(C)(C)C)cc1 (some centres undefined)	none (no result: Tau fibril ThT)
O=C(NC(=S)Nc1ccc(S(=O)(=O)NC2CCCCC2)cc1)c1cccs1	VP16 counter 0.447µM, RORg inh 1.12µM
CNC(=S)N1N=C(c2ccccc2)CC1c1ccccc1Cl (centres undefined)	Tau fibril FP inconclusive, RORg inh 17.8µM
COc1ccc(Nc2nc3ccc(OC)cc3s2)cc1	Tau fluor counter 14.1µM[quencher], Tau fibril ThT 12.6µM, RORg inh inconclusive
CCOC(=O)Cc1c(C)nc2c(-c3ccc(OC)c(OC)c3)c(C)nn2c1C	none (no result: VP16 counter, RORg inh)
Nc1nc(N)c(C=Nc2ccc(Br)cc2)c(Nc2ccc(Br)cc2)n1	Tau fluor counter 10µM[quencher], Tau fibril FP inconclusive, Tau fibril ThT 28.2µM, VP16 counter inconclusive, RORg inh inconclusive
Cc1ccc(Nc2nc3ccccc3s2)c(C)c1	VP16 counter inconclusive, RORg inh inconclusive
CN(C)S(=O)(=O)c1cccc(NC(=O)COC(=O)c2ccc(Br)o2)c1	none
O=C1OC(c2ccc(F)cc2)=C/C1=C\c1ccc(O)cc1	VP16 counter inconclusive, RORg inh 6.31µM (no result: Tau fluor counter, Tau fibril FP, Tau fibril ThT)
COc1ccc(C)c2sc(N(Cc3cccnc3)C(=O)C3CCCCC3)nc12	none (no result: VP16 counter, RORg inh)
Oc1ccc2c(c1)OCC1(O)Cc3cc(O)c(O)cc3C21 (centres undefined)	Tau fluor counter inconclusive, Tau fibril FP inconclusive, Tau fibril ThT 22.4µM, VP16 counter 5.62µM, RORg inh 0.708µM
COc1cc(NC(=O)c2cc3nc(-c4ccccc4)cc(-c4ccccc4)n3n2)c(OC)cc1Cl	none (no result: VP16 counter, RORg inh)
Cc1[nH]c2ccccc2c1C(=O)/C=C\c1ccccc1Cl	Tau fluor counter inconclusive, Tau fibril FP inconclusive, Tau fibril ThT inconclusive, RORg inh 12.6µM
CCCCN(C)S(=O)(=O)c1ccc(C(=O)Nc2nnc(CSC)o2)cc1	VP16 counter 1.12µM, RORg inh 0.794µM
COc1cc(C(=O)Nc2cc3c(cc2N2CCCCC2)n(C)c(=O)n3C)cc(OC)c1OC	RORg inh inconclusive (no result: Tau fluor counter, Tau fibril FP, Tau fibril ThT)
COc1cc(NC(=S)Nc2ccccn2)cc(OC)c1OC	VP16 counter 22µM, RORg inh 3.5µM
COc1cc(NC(=S)Nc2ccccn2)cc(OC)c1	VP16 counter 5.6µM, RORg inh 2.5µM
Cc1cc(N2CCN(C)CC2)nc2ccc(NC(=O)Nc3ccccc3Cl)cc12	Tau fluor counter 14.1µM[quencher], Tau fibril FP inconclusive, Tau fibril ThT 14.1µM (no result: VP16 counter, RORg inh)
CCOc1ccc(CC(=O)N/N=C/c2sccc2C)cc1	none (no result: Tau fluor counter, Tau fibril FP, Tau fibril ThT)
N[C@@H](CO)C(=O)NNCc1ccc(O)c(O)c1O	none (no result: Tau fluor counter, Tau fibril FP, Tau fibril ThT)
CCc1ccc(NC(=S)N2CCN(c3cccc(C(F)(F)F)c3)CC2)cc1	VP16 counter 35µM, RORg inh 13µM
CCOC(=O)C1CCCN(C/C(O)=C(\C#N)c2nc(-c3ccc(Cl)cc3)cs2)C1 (centres undefined)	Tau fibril ThT inconclusive, VP16 counter inconclusive, RORg inh 22µM
CC(=O)Nc1sc2c(c1-c1nc3ccccc3s1)CCN(C(C)C)C2	VP16 counter 11µM, RORg inh 8.9µM
O=C1NC(=S)N/C1=C/c1ccc2ccccc2c1	none (no result: Tau fluor counter, Tau fibril FP, Tau fibril ThT)
O=C(CCN1CCOCC1)NNC(=S)NC(=O)c1ccc(Br)cc1	VP16 counter inconclusive, RORg inh 11µM
Cc1ccc(/C=N/c2sc3c(c2C#N)CCC3)s1	Tau fibril ThT 2µM
COc1cccc(-n2c(=O)c3sc4ccccc4c3n(CC(=O)NC3CCCCC3)c2=O)c1	none (no result: VP16 counter, RORg inh)
CN1CCN(C(=O)C(=O)Nc2c3c(nn2-c2ccc(Cl)cc2)CSC3)CC1	none (no result: VP16 counter, RORg inh)
C=CCNC(=S)N/N=C/c1cn(C)c2ccccc12	none (no result: Tau fibril ThT)
CCCCN(CCCC)S(=O)(=O)c1ccc(C(=O)Nc2nnc(COC)o2)cc1	VP16 counter 1µM, RORg inh 0.447µM
COc1ccc(CSCCNC(=S)Nc2ccccc2)cc1Cl	Tau fluor counter inconclusive, Tau fibril FP inconclusive, VP16 counter inconclusive, RORg inh 4.5µM
CCC1CCCCN1CCn1c(=S)[nH]c2cc(OC)c(OC)cc2c1=O (centres undefined)	RORg inh 10µM
CC1CN(C(=S)Nc2cccc([N+](=O)[O-])c2)CC(C)O1 (centres undefined)	none (no result: Tau fluor counter, Tau fibril FP, Tau fibril ThT)
Cc1cnc(CNc2cc(-c3cccnc3)ncn2)cn1	none (no result: Tau fluor counter, Tau fibril FP, Tau fibril ThT)
Cc1nn(C)c2nc(NNC(=O)Nc3cc(Cl)nc(Cl)c3)cc(C(C)C)c12	Tau fluor counter inconclusive, VP16 counter 15.8µM
Cc1cc(NC(=O)C(C)SCC(=O)N(C)CC(=O)Nc2ccc(Br)cc2C)no1 (centres undefined)	VP16 counter 12.6µM, RORg inh 12.6µM (no result: Tau fluor counter, Tau fibril FP, Tau fibril ThT)
Nc1cc(S(=O)(=O)O)ccc1O	none (no result: Tau fluor counter, Tau fibril FP, Tau fibril ThT)
CCSc1nc2ccccc2c(=O)n1CCc1ccc(OC)c(OC)c1	Tau fibril ThT inconclusive
CCCCCS(=O)(=O)CCCCCCCCCCn1c(-c2ccc(O)cc2)c(C)c2cc(O)ccc21	Tau fluor counter 7.94µM[quencher], Tau fibril FP inconclusive, Tau fibril ThT inconclusive, VP16 counter 20µM, RORg inh inconclusive
Nc1ccc(O)cc1C(=O)OCC(=O)c1ccc(C2CCCCC2)cc1	Tau fluor counter 13µM[quencher], Tau fibril ThT inconclusive, VP16 counter inconclusive, RORg inh 7.1µM
COc1cc(/C=N/NC(=O)c2ccncc2)c([N+](=O)[O-])cc1OC	none (no result: Tau fluor counter, Tau fibril FP, Tau fibril ThT)
Cc1c(C(=O)NCc2nnc(-c3ccccc3)o2)oc2c(F)cccc12	none (no result: Tau fluor counter, Tau fibril FP, Tau fibril ThT)
O=C(CCCn1c2ccccc2c(=O)c2ccccc21)Nc1ccc(F)cc1Cl	Tau fibril ThT inconclusive (no result: VP16 counter, RORg inh)
O=S(=O)(O)c1ccc(O)cc1	none (no result: Tau fluor counter, Tau fibril FP, Tau fibril ThT)
CCc1ccc(NC(=O)c2cc(C)no2)cc1	VP16 counter inconclusive (no result: Tau fluor counter, Tau fibril FP, Tau fibril ThT)
Cc1cc(C)c2nc(NNC(=O)c3cc(=O)c4ccccc4o3)sc2c1	Tau fluor counter inconclusive, Tau fibril ThT 5.01µM, VP16 counter inconclusive, RORg inh 5.01µM
